The target in experiment [1] is Lysosomal acid glucosylceramidase (Homo sapiens) (UniProt P04062). Put plainly: Glucocerebrosidase-p2 (AID 348; in the data active = potency below about 10 µM; note: potency is the fitted concentration of half-maximal effect). Particulars: purified GBA, blue fluorogenic substrate, 40 min. The gist of the method:
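Normal human glucocerebrosidase (0.2 nM) with blue fluorogenic substrate (80 uM final) in citrate/phosphate pH 5.9 with 10mM sodium taurocholate, 0.01% tween-20; 40 min RT, NaOH/glycine stop; fluorescence Ex 365/Em 440; AC50 from a titration from 0.6 nM upwards.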

Experiment [2] in a line: AP1 Signaling Pathway (AID 357; active = well fitted curve in either direction with a large enough effect, not every such curve was filed as active;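 note: ME-180 reporter cells stimulated with EGF at its EC50 level; % is set by controls: 0 for no effect and ±100 for the full control effect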). Particulars: ME-180 AP-1-bla reporter, EGF-induced, beta-lactamase ratio, 5 h; at 7.69 µM (top of the series) unless noted. Summed up:
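In this screen, ME-180 cells in Opti-MEM with 0.5% dialyzed FBS received EC50 EGF and compound titrations for 5 h. AP-1 reporter beta-lactamase was detected via CCF4 ratio, giving AC50 for positive and negative modulators.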

Experiment [3] has as its target Cytochrome P450 1A2 (Homo sapiens) (UniProt P05177). In words: p450-cyp1a2 (AID 410; calls by dose curve; note: potency is the fitted concentration of half-maximal effect). The note with it: recombinant CYP1A2, luciferin-ME demethylation, luminescence; series mostly up to 57 µM. Summed up:
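20nM CYP1A2, 100uM Luciferin-ME (=Km), 100mM KPO4; cpd 10 min RT; +NADPH regen, 60 min RT; stop/detect 20 min; luminescence. Normalized to furafylline 57 uM = full inhibition.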

Experiment [4] can be described thus: NFAT Signaling Pathway (AID 444; active = well fitted curve in either direction with a large enough effect, not every such curve was filed as active;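 note: carbachol stimulus at about its EC50 of 1 µM final; % is set by controls: 0 for no effect and ±100 for the full control effect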). The note with it: Jurkat NFAT-bla M1, carbachol, beta-lactamase ratio, 5 h; at 7.69 µM (top of the series) unless noted. The gist of the method:
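Read-out: CCF4 FRET ratio (460 nm/530 nm) after 1 h RT dye loading, used for %activity and AC50 from titration series. Cells: Jurkat NFAT-β-lactamase/M1 line, treated with compound plus 1 uM carbachol for 5 h, 37 °C.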

The nature of experiment [5]: Stat Signaling Pathway (AID 446; active = well fitted curve in either direction with a large enough effect, not every such curve was filed as active;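 note: ME-180 cervical cancer cells given 40 pM IL-6 alongside compound; SIE-controlled beta-lactamase reporter measured as 460/530 nm FRET emission ratio; % is set by controls: 0 for no effect and ±100 for the full control effect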). Particulars: ME-180 (cervical carcinoma) SIE beta-lactamase reporter, IL-6 stimulated, 5 h; at 7.69 µM (top of the series) unless noted. The gist of the method: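 Emission at 460 and 530 nm (excitation 405 nm) reports SIE-controlled beta-lactamase in ME-180 cells. Cells received compound with 40 pM IL-6 for 5 hrs at 37 C; data scaled between 300 pM IL-6 and 125 nM JAK-inhibitor controls.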

The target of experiment [6] is Glucocorticoid receptor (Homo sapiens) (UniProt P04150). In words: GR-GFP Redistribution (AID 450;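 active = compounds whose dose series gives a full or clear partial fitted curve of increased nuclear translocation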; note: potency is the fitted concentration of half-maximal effect). Particulars: U2OS GR-GFP nuclear translocation, laser cytometry, 2 h.
Chain of Glucocorticoid receptor (Homo sapiens) (P04150 whole entry, looked up): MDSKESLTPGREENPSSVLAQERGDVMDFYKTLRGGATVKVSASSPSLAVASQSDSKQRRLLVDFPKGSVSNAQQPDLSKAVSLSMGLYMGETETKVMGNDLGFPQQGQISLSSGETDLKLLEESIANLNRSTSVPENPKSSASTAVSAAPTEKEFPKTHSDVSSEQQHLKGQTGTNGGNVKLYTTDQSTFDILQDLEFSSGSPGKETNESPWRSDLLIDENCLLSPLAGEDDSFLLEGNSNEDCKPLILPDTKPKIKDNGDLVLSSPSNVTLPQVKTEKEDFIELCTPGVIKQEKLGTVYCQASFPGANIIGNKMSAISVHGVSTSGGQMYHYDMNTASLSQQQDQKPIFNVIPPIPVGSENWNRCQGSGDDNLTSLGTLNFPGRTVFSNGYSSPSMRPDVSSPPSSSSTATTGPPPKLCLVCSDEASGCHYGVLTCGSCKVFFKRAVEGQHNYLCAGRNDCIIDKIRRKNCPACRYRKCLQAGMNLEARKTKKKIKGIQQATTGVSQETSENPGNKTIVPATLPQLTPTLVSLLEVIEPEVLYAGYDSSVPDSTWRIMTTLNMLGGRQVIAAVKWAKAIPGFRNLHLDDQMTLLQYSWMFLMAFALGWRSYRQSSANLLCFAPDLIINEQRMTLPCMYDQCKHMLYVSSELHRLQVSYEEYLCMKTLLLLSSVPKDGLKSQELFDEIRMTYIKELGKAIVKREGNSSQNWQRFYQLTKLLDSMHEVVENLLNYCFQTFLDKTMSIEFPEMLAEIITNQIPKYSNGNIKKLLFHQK
Experiment [7] has the same target. In words: GR-EFC Redistribution (AID 451; calls by dose curve; note: potency is the fitted concentration of half-maximal effect). Particulars: CHO-K1 GR-EFC translocation, beta-gal luminescence, 2 h. Summed up:
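Translocation of GR-ED fusion to nuclear EA restores b-gal, read by luminescence after 1 h room-temperature detection. Engineered CHO-K1 biosensor cells, 1,000/well, exposed 2 h at 37 C to titrations up to 46 uM final.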

The target in experiment [8] is Mitogen-activated protein kinase 10 (Mus musculus) (UniProt Q61831). In words: JNK3 AlphaScreen Assay (AID 530; active = well fitted curve in either direction with a large enough effect, not every such curve was filed as active;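 note: kinase came from lysate of stimulated human HepG2 cells; signal reports phosphorylation of biotinylated GST-cJun 1-79 at Ser73 with 10 µM ATP; % is set by controls: 0 for no effect and ±100 for the full control effect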). The note with it: JNK3 lysate, c-Jun phosphorylation; series mostly up to 57.1 µM. Summed up:
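Kinase buffer: 20 mM Tris-HCl pH 7.6, 10 mM MgCl2, 1 mM DTT, 0.1 mM Na3VO4, 0.01% Tween-20; ATP 10 uM. Substrate biotin-GST-cJun(1-79), enzyme from activated HepG2 lysates. Detection by Ser73 phospho-antibody AlphaScreen.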
On the technique in general: In Alpha technology, singlet oxygen from a donor bead excites a nearby acceptor bead.

Experiment [9] addresses 3',5'-cyclic-AMP phosphodiesterase 4B (Homo sapiens) (UniProt Q07343). In words: qHTS Assay for Inhibitors of PDE-IV (AID 607; active = well fitted activation curve with a large enough effect in the main read-out, with a control signal flat, not every such curve was filed as active; note: % of control where 0% means no effect). The note with it: HEK293 ACTOne CNG channel cells, membrane potential fluorescence; series mostly up to 22.9 µM. The gist of the method: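 The readout is membrane depolarisation from a cAMP-sensing CNG channel, detected with a potential dye at ex 535/em 590. Cells were HEK293-derived (endogenous PDE-IV) at 1000 cells/well, titrated up to 22.9 uM final.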
On the technique in general: qHTS replaces the single test concentration by a dilution series.

Experiment [10] deals with Dual specificity protein kinase CLK4 (Homo sapiens) (UniProt Q9HAZ1). Put plainly: qHTS Assay for Inhibitors of CDC-like Kinase 4 (Kinase-Glo Assay) (AID 1770). Note: % is set by controls: 0 for no effect and ±100 for the full control effect; nearly all actives have a fitted effect of over 65% in size. The note with it: recombinant Clk4, Kinase-Glo ATP depletion luminescence; series mostly up to 66.7 µM. The gist of the method:
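Inhibition was judged from remaining ATP, measured by Ultra-Glo luciferase bioluminescence after Clk4 (25 nM) had acted on RS peptide at 1 uM ATP for 4.5 hours, room temperature.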

For experiment [11] the target is unchanged. In words: qHTS Assay for Inhibitors of CDC-like Kinase 4 (ADP-Glo Assay) (AID 1771). Note: % is set by controls: 0 for no effect and ±100 for the full control effect; nearly all actives have a fitted effect of over 70% in size. Particulars: recombinant CLK4, ADP-Glo luminescence; series mostly up to 80 µM. Summed up:
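25 nM Clk4, 100 uM RS peptide, 1 uM ATP (final); 2 mM MgCl2, 0.5 mM EGTA, 2.5 mM DTT, 0.01% Triton X-100; 1 hr RT. ADP-Glo readout: ATP depletion 45 min, conversion/luciferase 30 min, luminescence.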

For experiment [12] the target is unchanged. Put plainly: qHTS Assay for Inhibitors of CDC-like Kinase 4 (ADP-FP Assay) (AID 1795).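 Note: recombinant human CLK4 phosphorylating RS repeat peptide at 1 µM ATP; % is set by controls: 0 for no effect and ±100 for the full control effect; nearly all actives have a fitted effect of over 60% in size.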 The note with it: Transcreener ADP fluorescence polarization; series mostly up to 50 µM. The gist of the method:
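Inhibition of ADP formation by 6.25 nM Clk4 is measured using 1 uM ATP and 100 uM RS repeat peptide over one hour. Produced ADP displaces a fluorescent tracer from antibody, lowering polarization.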

For experiment [13], the target named is Ubiquitin carboxyl-terminal hydrolase 1 (Homo sapiens) (UniProt O94782). Put plainly: Inhibitors of USP1/UAF1: Pilot qHTS (AID 504865).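 Note: rhodamine fluorescence freed from ubiquitin-rhodamine substrate followed over time; top concentration of the series differs between compounds; % is set by controls: 0 for no effect and ±100 for the full control effect; nearly all actives have a fitted effect of over 35% in size.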 The note with it: purified USP1/UAF1, Ub-rhodamine cleavage fluorescence; series mostly up to 54.9 µM. Summed up:
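Kinetic fluorescence assay: 1nM USP1/UAF1, 15 min compound preincubation, then 150nM Ub-Rho; 480/540 nm.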

Experiment [14] in a line: Primary qHTS for small molecule stabilizers of the endoplasmic reticulum resident proteome: Secreted ER Calcium Modulated Protein (SERCaMP) assay (AID 1508630). Note: % is set by controls: 0 for no effect and ±100 for the full control effect. The note with it: SH-SY5Y GLuc-SERCaMP (Gaussia luciferase released on ER calcium loss) secretion, thapsigargin, luminescence; series mostly up to 38.4 µM. Summed up: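 The SH-SY5Y reporter protocol was run at 3 concentrations up to 38.3 uM (primary) or 11 concentrations (follow-up): 16 h compound, 100 nM thapsigargin for 4 h, then extracellular luciferase luminescence.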

Experiment [15] has as its target Cytochrome P450 3A4 (Homo sapiens) (UniProt P08684). Put plainly: qHTS Assay for Activators of Cytochrome P450 3A4 (AID 885). Note: nearly all actives have a fitted effect of over 65% in size. Particulars: recombinant CYP3A4, Luciferin-PPXE luminescence, 60 min; series mostly up to 57.1 µM. The gist of the method:
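Activators are scored by enhanced luminescence from CYP3A4 conversion of luciferin-PPXE (25uM, equal to KM) to luciferin, after 60 min at RT with an NADPH-regenerating system.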

The target of experiment [16] is Rap guanine nucleotide exchange factor 3 (Homo sapiens) (UniProt O95398). Put plainly: Confirmatory qHTS for agonist of cAMP-regulated guanine nucleotide exchange factor 3 (EPAC1) (AID 1645881).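 Note: EPAC1 catalysed release of BODIPY-GDP from Rap1B seen as fluorescence loss; 100% = effect of cAMP agonist control; nearly all actives have a fitted effect of over 75% in size.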 The note with it: EPAC1 Rap1B BODIPY-GDP exchange fluorescence; series mostly up to 154 µM.
Experiment [17] addresses Rap guanine nucleotide exchange factor 4 (Homo sapiens) (UniProt Q8WZA2). In words: Confirmatory qHTS for agonist of cAMP-regulated guanine nucleotide exchange factor 4 (EPAC2) (AID 1645884).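 Note: nucleotide exchange releases bodipy-GDP from Rap1 and this lowers its fluorescence; % is set by controls: 0 for no effect and ±100 for the full control effect; nearly all actives have a fitted effect of over 65% in size.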 Particulars: EPAC2 GEF activity, Rap1B-BODIPY-GDP fluorescence; series mostly up to 154 µM.
The target in experiment [18] is Cytochrome P450 2D6 (Homo sapiens) (UniProt P10635). Put plainly: qHTS Assay for Inhibitors and Substrates of Cytochrome P450 2D6 (AID 891).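 Note: luciferin methyl ether substrate demethylated by CYP2D6 with NADPH regeneration; % is set by controls: 0 for no effect and ±100 for the full control effect; nearly all actives have a fitted effect of over 60% in size.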 Particulars: recombinant CYP2D6, luciferin-ME EGE luminescence; series mostly up to 57.1 µM. The gist of the method:
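Luminescent read-out of luciferin formed by 5 nM human CYP2D6 demethylating 30 uM Luciferin-ME EGE (Km level) over 60 min at room temperature after NADPH regeneration addition. Data normalized to full inhibition by 1.43 uM quinidine.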

Experiment [19] concerns the target Cytochrome P450 2C19 (Homo sapiens) (UniProt P33261). In words: qHTS Assay for Inhibitors and Substrates of Cytochrome P450 2C19 (AID 899). Note: nearly all actives have a fitted effect of over 60% in size. Note: potency is the fitted concentration of half-maximal effect. Particulars: recombinant CYP2C19, luciferin-H EGE luminescence; series mostly up to 57.1 µM. Summed up: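 Luminescence readout of luciferin formed from 10uM Luciferin-H EGE (KM level) by 5 nM CYP2C19 in 50mM KPO4. 60 min NADPH-driven reaction at 37C after 10 min compound preincubation; data scaled to 57uM ketoconazole inhibition.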

Where “and” joins values, the source holds several entries; their conditions need not be identical. Equal entries are not always repeated. Inconclusive results are not listed. More than one record can exist for a structure, and the calls need not agree. Calls of active or inactive are those of the source. Unless noted, calls come from the whole dose curve; as a rule, active = well fitted curve in the direction sought with a large enough effect; inconclusive = small, poorly fitted or top-dose-only effect, or another doubt; inactive = no such curve, though single readings can be large; an effect the other way counts as inactive or inconclusive.

Chain of Ubiquitin carboxyl-terminal hydrolase 1 (Homo sapiens) (O94782 whole entry, looked up): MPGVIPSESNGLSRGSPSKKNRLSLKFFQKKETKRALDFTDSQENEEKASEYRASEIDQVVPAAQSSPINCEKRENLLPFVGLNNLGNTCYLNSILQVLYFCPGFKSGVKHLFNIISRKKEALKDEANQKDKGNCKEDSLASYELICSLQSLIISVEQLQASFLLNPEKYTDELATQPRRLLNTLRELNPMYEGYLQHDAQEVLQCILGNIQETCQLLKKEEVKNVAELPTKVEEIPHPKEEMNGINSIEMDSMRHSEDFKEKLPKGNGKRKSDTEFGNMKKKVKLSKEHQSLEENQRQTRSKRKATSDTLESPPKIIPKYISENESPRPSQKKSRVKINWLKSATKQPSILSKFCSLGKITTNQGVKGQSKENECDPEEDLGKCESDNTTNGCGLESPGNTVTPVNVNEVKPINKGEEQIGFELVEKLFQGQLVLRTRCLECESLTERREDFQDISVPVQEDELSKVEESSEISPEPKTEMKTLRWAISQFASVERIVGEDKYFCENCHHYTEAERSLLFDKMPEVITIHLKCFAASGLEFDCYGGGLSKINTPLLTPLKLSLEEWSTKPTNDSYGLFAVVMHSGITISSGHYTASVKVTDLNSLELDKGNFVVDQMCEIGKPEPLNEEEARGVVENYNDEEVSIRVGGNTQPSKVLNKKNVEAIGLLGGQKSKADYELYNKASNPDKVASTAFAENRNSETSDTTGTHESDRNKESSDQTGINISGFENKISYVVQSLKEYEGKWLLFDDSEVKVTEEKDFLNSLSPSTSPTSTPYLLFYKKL
Chain of 3',5'-cyclic-AMP phosphodiesterase 4B (Homo sapiens) (Q07343 whole entry, looked up): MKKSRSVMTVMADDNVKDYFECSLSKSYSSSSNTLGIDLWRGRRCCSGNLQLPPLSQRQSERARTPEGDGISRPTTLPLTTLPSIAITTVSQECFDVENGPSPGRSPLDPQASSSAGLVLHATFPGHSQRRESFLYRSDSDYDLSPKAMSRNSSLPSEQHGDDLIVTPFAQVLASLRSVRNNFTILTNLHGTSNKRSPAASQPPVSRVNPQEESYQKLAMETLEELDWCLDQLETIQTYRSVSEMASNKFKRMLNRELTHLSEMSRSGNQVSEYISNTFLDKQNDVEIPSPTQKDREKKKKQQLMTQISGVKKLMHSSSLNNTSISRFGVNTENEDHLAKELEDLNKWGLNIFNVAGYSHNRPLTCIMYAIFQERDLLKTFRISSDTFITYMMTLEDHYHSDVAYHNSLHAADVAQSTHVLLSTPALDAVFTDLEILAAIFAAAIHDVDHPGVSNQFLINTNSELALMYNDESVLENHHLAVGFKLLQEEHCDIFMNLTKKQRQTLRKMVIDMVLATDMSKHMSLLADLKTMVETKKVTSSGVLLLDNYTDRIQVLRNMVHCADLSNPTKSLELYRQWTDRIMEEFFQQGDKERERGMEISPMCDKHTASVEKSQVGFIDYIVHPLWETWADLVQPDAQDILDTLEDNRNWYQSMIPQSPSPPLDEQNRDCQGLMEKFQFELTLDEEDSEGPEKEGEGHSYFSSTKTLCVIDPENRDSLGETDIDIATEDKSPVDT
Chain of Lysosomal acid glucosylceramidase (Homo sapiens) (P04062 whole entry, looked up): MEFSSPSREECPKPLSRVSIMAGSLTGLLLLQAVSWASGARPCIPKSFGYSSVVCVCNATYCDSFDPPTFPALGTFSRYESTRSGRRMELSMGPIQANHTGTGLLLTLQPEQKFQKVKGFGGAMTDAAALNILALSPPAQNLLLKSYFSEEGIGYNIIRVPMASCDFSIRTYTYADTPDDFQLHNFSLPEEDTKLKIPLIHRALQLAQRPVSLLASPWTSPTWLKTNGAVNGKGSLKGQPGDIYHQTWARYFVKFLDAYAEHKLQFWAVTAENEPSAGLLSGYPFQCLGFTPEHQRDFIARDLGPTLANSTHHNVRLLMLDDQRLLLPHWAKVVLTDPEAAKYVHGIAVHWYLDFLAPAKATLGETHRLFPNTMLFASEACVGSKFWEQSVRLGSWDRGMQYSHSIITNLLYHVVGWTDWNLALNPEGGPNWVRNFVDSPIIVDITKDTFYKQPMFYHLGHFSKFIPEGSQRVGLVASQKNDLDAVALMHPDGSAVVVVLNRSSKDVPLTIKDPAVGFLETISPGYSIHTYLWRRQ
Chain of Dual specificity protein kinase CLK4 (Homo sapiens) (Q9HAZ1 whole entry, looked up): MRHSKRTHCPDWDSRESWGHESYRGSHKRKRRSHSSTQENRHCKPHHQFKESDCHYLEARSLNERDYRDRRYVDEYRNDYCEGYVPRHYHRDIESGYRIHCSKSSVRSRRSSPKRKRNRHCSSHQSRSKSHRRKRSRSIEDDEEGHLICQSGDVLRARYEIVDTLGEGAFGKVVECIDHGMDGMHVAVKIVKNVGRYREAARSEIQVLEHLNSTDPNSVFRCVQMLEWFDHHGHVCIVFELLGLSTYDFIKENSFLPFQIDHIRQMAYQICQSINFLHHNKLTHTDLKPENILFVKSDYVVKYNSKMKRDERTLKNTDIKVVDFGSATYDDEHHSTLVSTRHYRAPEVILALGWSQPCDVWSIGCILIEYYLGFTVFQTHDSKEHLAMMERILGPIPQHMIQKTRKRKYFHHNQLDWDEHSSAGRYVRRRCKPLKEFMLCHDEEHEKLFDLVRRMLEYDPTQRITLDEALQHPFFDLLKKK
Chain of Cytochrome P450 1A2 (Homo sapiens) (P05177 whole entry, looked up): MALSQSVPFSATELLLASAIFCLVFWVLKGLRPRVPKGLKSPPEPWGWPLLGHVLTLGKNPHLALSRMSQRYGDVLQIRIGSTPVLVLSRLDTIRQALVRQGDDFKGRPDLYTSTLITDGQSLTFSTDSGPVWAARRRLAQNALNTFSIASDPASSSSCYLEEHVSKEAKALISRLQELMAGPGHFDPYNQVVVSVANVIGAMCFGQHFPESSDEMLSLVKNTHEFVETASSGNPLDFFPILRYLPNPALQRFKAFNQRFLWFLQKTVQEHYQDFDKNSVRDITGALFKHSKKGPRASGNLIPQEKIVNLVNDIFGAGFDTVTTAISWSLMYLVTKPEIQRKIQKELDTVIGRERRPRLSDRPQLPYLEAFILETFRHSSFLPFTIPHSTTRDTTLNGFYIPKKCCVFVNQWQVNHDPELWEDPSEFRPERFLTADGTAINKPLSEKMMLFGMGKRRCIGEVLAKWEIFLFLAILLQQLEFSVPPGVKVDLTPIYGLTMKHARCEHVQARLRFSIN
Chain of Cytochrome P450 3A4 (Homo sapiens) (P08684 whole entry, looked up): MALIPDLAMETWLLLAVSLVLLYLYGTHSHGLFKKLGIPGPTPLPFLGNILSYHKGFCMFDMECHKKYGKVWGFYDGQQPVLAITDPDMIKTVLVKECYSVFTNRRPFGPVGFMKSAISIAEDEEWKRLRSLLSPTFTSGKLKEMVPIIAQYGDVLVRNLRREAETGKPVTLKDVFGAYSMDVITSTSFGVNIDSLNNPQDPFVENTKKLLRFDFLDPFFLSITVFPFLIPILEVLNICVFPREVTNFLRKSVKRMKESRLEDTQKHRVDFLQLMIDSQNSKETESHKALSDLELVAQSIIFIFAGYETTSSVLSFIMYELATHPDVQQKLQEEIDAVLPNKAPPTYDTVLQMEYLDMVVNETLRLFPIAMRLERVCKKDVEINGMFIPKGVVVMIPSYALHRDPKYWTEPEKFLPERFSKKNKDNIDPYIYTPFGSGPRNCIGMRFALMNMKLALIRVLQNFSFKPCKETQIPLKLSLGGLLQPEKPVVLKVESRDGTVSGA
Chain of Cytochrome P450 2C19 (Homo sapiens) (P33261 whole entry, looked up): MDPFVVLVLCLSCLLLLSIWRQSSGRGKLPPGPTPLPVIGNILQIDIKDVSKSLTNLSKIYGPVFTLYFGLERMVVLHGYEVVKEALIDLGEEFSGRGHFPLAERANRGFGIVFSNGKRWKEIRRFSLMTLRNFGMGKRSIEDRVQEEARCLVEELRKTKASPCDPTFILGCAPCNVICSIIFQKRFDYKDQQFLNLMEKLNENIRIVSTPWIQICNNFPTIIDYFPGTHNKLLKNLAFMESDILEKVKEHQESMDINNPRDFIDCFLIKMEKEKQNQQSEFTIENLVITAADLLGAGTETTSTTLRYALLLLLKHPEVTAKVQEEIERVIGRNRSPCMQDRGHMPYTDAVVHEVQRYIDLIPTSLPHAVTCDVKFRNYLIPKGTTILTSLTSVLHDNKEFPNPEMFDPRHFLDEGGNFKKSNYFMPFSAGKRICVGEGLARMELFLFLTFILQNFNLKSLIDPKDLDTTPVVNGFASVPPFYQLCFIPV

Turning to `Clc1ccccc1-c1cc(NCCN2CCOCC2)ncn1`, the Potency in [1] is > 11.4 µM (inactive); in experiment [3] it was 31.6 µM (active); in experiment [6], > 46 µM (inactive); in [7], > 46 µM (inactive). Moreover, the activity change, negative = inhibition is 1.17% (inactive) in experiment [2] and -9.62% (inactive) in experiment [4]. In addition, the activity, negative = inhibition in experiment [5] is 2.93% (inactive). In addition, the Potency entry in [8], in [9], in [10], in [11], in experiment [12] and in experiment [13] was “inactive” in each case. The result in experiment [14] was inactive.

As for `O=C(c1csnn1)N1CCC2(CC1)CN(c1cccc(-c3ccccc3)c1)C2`, the activity change, negative = inhibition in experiment [2] was -15.1% (inactive); in experiment [4], -11.3% (inactive). Also, the Potency in experiment [3] is 12.6 µM (active); in experiment [7], > 46 µM (inactive). The Potency result in experiment [8], in experiment [9], in experiment [15], in experiment [16] and in experiment [17] was “inactive” throughout. In addition, the outcome in experiment [14] was inactive.

Turning to `Cc1c(CC(C)(C)C(=O)O)n(Cc2ccc(Cl)cc2)c2ccc(F)cc12`, the activity change, negative = inhibition in [2] is -22.4% [at 38 µM] (inactive). In addition, the Potency in experiment [3] is 12.6 µM (active) and 15.8 µM (active); in experiment [6] it was > 46 µM (inactive); in [7], > 46 µM (inactive); in experiment [19], 316 nM (active) and inactive. The activity, negative = inhibition in experiment [5] was -0.406% [at 38 µM] (inactive). In addition, the Potency result in experiment [8], in [9], in experiment [15], in experiment [18], in experiment [16] and in experiment [17] was “inactive” each time. In addition, the outcome in experiment [14] was inactive.

Turning to `CN(C)c1ncc2nc(-c3ccc(Cl)cc3)c(=O)n(C[C@H]3CCCO3)c2n1`, the Potency was > 11.4 µM (inactive) in experiment [1], 3.98 µM (active) in [3], > 9.22 µM (inactive) in [6] and > 46 µM (inactive) in experiment [7]. In addition, the activity change, negative = inhibition in experiment [2] is 9.11% (inactive); in experiment [4], 21.9% (inactive). Moreover, in experiment [5], the activity, negative = inhibition is 11.6% (inactive). Further, the Potency result in [8], in [9], in experiment [10], in [11], in experiment [12] and in experiment [13] was “inactive” throughout. For the same compound, the outcome in [14] was inactive.

`CN(C)c1ncc2nc(-c3cccs3)c(=O)n(-c3ccccc3)c2n1`: the Potency in experiment [1] is > 11.4 µM (inactive); in [3] it was 31.6 µM (active); in [6], > 9.22 µM (inactive); in experiment [7] it was > 46 µM (inactive). The activity change, negative = inhibition in experiment [2] was -9.21% (inactive); in [4], 6.03% (inactive). The activity, negative = inhibition in [5] was 21.3% (inactive). Further, the Potency result in experiment [8], in experiment [10], in [11], in [12] and in experiment [13] was “inactive” throughout. Besides, in experiment [14], the result was inactive.

With `Cn1c(=O)c(-c2ccc(Cl)cc2)nc2cnc(OCc3ccccc3)nc21`, the Potency in experiment [1] was > 11.4 µM (inactive); in experiment [3] it was 0.794 µM (active); in experiment [6] it was > 9.22 µM (inactive); in [7], > 46 µM (inactive). The activity change, negative = inhibition in [2] is -12.6% (inactive); in [4], -7.07% (inactive). Besides, the activity, negative = inhibition in experiment [5] was -4.02% (inactive). Further, the Potency entry in [8], in [9], in experiment [10], in experiment [11], in experiment [12] and in experiment [13] was “inactive” in each case. Further, the result in experiment [14] was inactive.

Take `COc1ccc(-n2c(=O)c(CCc3ccccc3)nc3cncnc32)cc1`: the Potency was > 11.4 µM (inactive) in experiment [1], 25.1 µM (active) in experiment [3], > 9.22 µM (inactive) in experiment [6] and > 46 µM (inactive) in experiment [7]. For the same compound, the activity change, negative = inhibition is -15.2% (inactive) in experiment [2] and -3.92% (inactive) in experiment [4]. Besides, the activity, negative = inhibition in [5] was -3.17% (inactive). Moreover, the Potency entry in experiment [8], in experiment [10], in [11], in experiment [12] and in experiment [13] was “inactive” throughout. Further, in [14], the result was inactive.

These data come from PubChem BioAssay (NCATS).
